# Screens (PubChem)
# NS3h inh CB: blocks HCV NS3 helicase binding to DNA; NS3h Cy5-dT15 DNA binding, fluorescence polarization; inhibition, % at 100 µM; 1.6% of 16,000 active; AID 687043;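 active = inhibition above the average over every tested compound plus 3 SD, cut at about 40% in these data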
# Cy5 interf NS3h: enhances or quenches Cy5 fluorescence in NS3h assay. Cy5-dT15 DNA with NS3h, fluorescence interference; actives lie on both sides; signal over control mean, under 1 quenches. fluorescence interference ratio at 100 µM. 6% of 16,000 active;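 active = compound fluorescence over control fluorescence at most 0.8, a quencher, or at least a set upper limit, an enhancer; inactive = ratio between 0.8 and the set upper limit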
# * = called active by the depositor. This is a sample that favours compounds with a hit; in the whole collection about 7.6% have one here.
SMILES,NS3h inh CB,Cy5 interf NS3h
COc1cccc(OCCn2c(=O)c3cc4c(=O)n(CCOc5cccc(OC)c5)c(=O)c4cc3c2=O)c1,1,0.93
O=C(NCCNc1ccc([N+](=O)[O-])cc1)c1cccc(Br)c1,20,1
COc1cc(/C=C2\C(=O)NN(c3ccccc3)C2=O)ccc1OCc1ccccc1F,36,0.56*
O=C(Nc1ccccc1)/C(=C\c1cccc(Br)c1)NC(=O)c1ccccc1,4,0.98
O=S(=O)(Nc1ccc(O)cc1)c1ccc(F)cc1,1,1
O=C(Oc1ccc(/C=C2/SC(=S)N(c3ccccc3)C2=O)cc1)c1ccccc1,-18,1.1
O=C(CSc1nnc(-c2cccnc2)o1)c1ccc(Br)cc1,7,1
COc1ccc(/C=C/C(=O)N2CCOCC2)cc1Br,2,0.67*
CC(Cc1ccccc1)C(=O)Nc1ccc(Cl)cc1 (stereo unspecified),3,0.95
O=C(Nc1cccc2nsnc12)c1cc2ccccc2o1,-2,0.99
COc1ccc(N(CC(=O)NCC(C)C)S(=O)(=O)c2ccc(C)cc2)cc1,4,1
Cc1cc(=O)n2[nH]c(-c3cccc(F)c3)cc2n1,-8,1.1
Cc1ccc(S(=O)(=O)NC(=NC(Cc2ccccc2)C(=O)O)c2ccccc2)cc1 (stereo unspecified),20,0.74*
O=C1OC(c2ccccc2)=N/C1=C\c1cccc(OC(F)(F)C(F)F)c1,6,1
O=C1OC(c2ccccc2)=C/C1=C/c1ccc(-c2ccc([N+](=O)[O-])cc2)o1,12,0.8*
CN(C)c1ccc(C(=O)N2CCN(c3ccccc3)CC2)cc1,-3,0.96
O=C(COc1ccccc1[N+](=O)[O-])Nc1ccc2oc(-c3cccc(Cl)c3)nc2c1,-19,1.1
Cc1ccc(N2NC(=O)/C(=C/c3ccc(Cl)cc3)C2=O)cc1,25,0.68*
Cc1ccc2nsnc2c1NC(=O)c1ccc(-c2ccc(Cl)cc2Cl)o1,3,0.98
COC(=O)NC(c1ccc(F)cc1)C(Cl)(Cl)Cl (stereo unspecified),13,1.1
Cc1oc2ccc(OC(C)C(=O)O)cc2c1C(=O)O (stereo unspecified),-1,1
Cc1cc(C(=O)Nc2ccc(N(C)C)cc2)ccc1[N+](=O)[O-],20,0.24*
CCCc1noc(-c2ccccc2Cl)n1,2,0.76*
CCOc1ccc(NC2(c3ccccc3)C(=O)c3ccccc3C2=O)cc1,20,1.1
CCOC(=O)c1c(NC(=O)c2sc3cc(C)ccc3c2Cl)sc(C(N)=O)c1C,7,0.79*
SMILES,NS3h inh CB,Cy5 interf NS3h
COc1ccc(NC2=C(Cl)C(=O)N(c3ccccc3Cl)C2=O)c(OC)c1,16,1
Cn1c(-n2c(CCCN3C(=O)c4ccccc4C3=O)nc3ccccc3c2=O)nc2ccccc21,12,0.67*
O=C1NN(c2ccccc2)C(=O)/C1=C/c1ccc(OCc2ccccc2F)cc1,14,1
Cc1ccc(N2C(=O)CC(N3CCC(C)CC3)C2=O)cc1 (stereo unspecified),10,1.2*
COc1ccc(/C(C)=N/N2CCN(Cc3ccc(Cl)cc3)CC2)cc1OC,19,0.68*
O=c1cc(-c2ccccc2)nc2cc(-c3cccs3)[nH]n12,57*,1.2
O=C(O)CCC(=O)Nc1ccc(S(=O)(=O)N2CCCCCC2)cc1,-6,0.95
COc1ccc(/C=C/C(=O)c2cccc([N+](=O)[O-])c2)cc1,4,1.1
CN(C)c1ccc(NC2=NS(=O)(=O)c3ccccc32)cc1,0,0.95
COc1cc(/C=C2/SC(=S)NC2=O)ccc1OC(=O)c1ccc(Cl)cc1,31,1
Cc1ccc(-c2ccccc2)n1-c1ccccc1C(=O)O,7,1.1
O=C(O)C(Cc1c[nH]c2ccccc12)NS(=O)(=O)c1ccc([N+](=O)[O-])cc1 (stereo unspecified),12,1.2
O=C(CN1C(=O)/C(=C/c2cccc(Br)c2)SC1=S)Nc1cccc(C(=O)O)c1,39,0.76*
CC(C)(C)C(=O)Nc1ccc(-c2nc3ccccc3o2)cc1,0,1
C=CCOC(=O)C1=C(C)NC(C)=C(C(=O)OCC=C)C1c1ccco1,29,0.73*
O=c1nc(-c2ccccc2F)c2cc(Cl)ccc2[nH]1,2,1.1
Cc1cccc(NC(=O)CN(c2cccc(Cl)c2)S(C)(=O)=O)c1,12,1
O=C(CSc1cccc2cccnc12)OCC(=O)c1ccccc1,-10,0.93
CCOc1ccc(NC(=O)c2ccc(Cl)c([N+](=O)[O-])c2)cc1,17,0.73*
CCN1C(=O)/C(=C\c2cc(Br)c(OCc3ccc(F)cc3)c(OC)c2)SC1=S,-2,1.1
O=C(Cc1ccc(F)cc1)NCC1CCCO1 (stereo unspecified),4,0.75*
O=C(CC1S/C(=N/N=C\c2ccccc2)NC1=O)Nc1ccccc1F (stereo unspecified),-8,1.2*
COc1ccc(C(=O)CSc2nc3ccc([N+](=O)[O-])cc3[nH]2)cc1,-4,0.66*
Cc1ccc(C(=O)N/C(=C\c2ccco2)C(=O)Nc2ccccc2C)cc1,8,1
COc1ccccc1NC(=O)/C(=C/c1ccco1)NC(=O)c1ccc(C)cc1,10,1.3*
SMILES,NS3h inh CB,Cy5 interf NS3h
CCOC(=O)c1c(NC(=O)c2ccc(Cl)c([N+](=O)[O-])c2)sc(C(=O)Nc2cc(C(F)(F)F)ccc2Cl)c1C,4,1.2
O=C(/C=C/c1ccccc1)Nc1nnc(-c2ccco2)s1,9,1.1
COc1ccc(NC(=O)/C(C#N)=C\c2cc(C)n(-c3ccc(C)cc3)c2C)cc1,-3,1
Cc1[nH]nc2c1C(c1cc(Br)cs1)C(C#N)=C(N)O2 (stereo unspecified),4,1.2*
CC(=O)N(C)N1c2ccccc2CCc2ccccc21,4,1.1
CCOc1ccc(NC(=S)NC(=O)/C=C/c2ccc(OC)c(OC)c2)c([N+](=O)[O-])c1,-6,0.8*
O=C1c2ccccc2C(=O)N1CCc1nc2ccccc2c(=O)n1-c1nccs1,16,0.59*
COc1ccc(C(=O)Nc2ccc(C(=O)O)cc2)cc1,-3,1.2*
COc1ccc(S(=O)(=O)N(CCc2ccccc2)CC(=O)Nc2ccc(Br)cc2)cc1OC,11,1
O=C(Nc1ccc(Cl)c(Cl)c1)c1cc2n(n1)C(C(F)(F)F)CC(c1ccccc1)N2 (stereo unspecified),-12,0.96
Cc1ccccc1N1C(=O)C2C3c4ccccc4C(C)(c4ccccc43)C2C1=O (stereo unspecified),18,1.1
O=C1Nc2ccccc2C1(O)C/C(=N\O)c1ccc(Cl)cc1 (stereo unspecified),2,0.98
COc1cc(/C=C2/C(=O)NN(c3ccc(Cl)cc3)C2=O)cc(Br)c1O,-1,0.77*
CC12c3ccccc3C(c3ccccc31)C1C(=O)NNC(=O)C12 (stereo unspecified),11,0.66*
N#C/C(=C\c1ccc(C(=O)O)cc1)C(=O)NCC1CCCO1 (stereo unspecified),5,1.2
O=C(NC(=S)Nc1cccc(-c2nc3ccccc3s2)c1)c1ccco1,-4,1
COc1ccc(NC(=S)NC(=O)c2ccc(F)cc2)cc1,17,0.93
Cc1ccc(-n2nc(C)c(-c3cccc([N+](=O)[O-])c3)c2C)cc1C,4,0.9
CCOc1cccc(C(=O)Nc2nnc(CSCc3ccccc3)s2)c1,9,0.98
O=c1[nH]c(=O)n(-c2cccc(C(F)(F)F)c2)c(O)c1C=C1C=CC=N1,27,0.97
CCOc1ccc(-n2nc3ccc(NC(=O)c4ccc([N+](=O)[O-])o4)cc3n2)cc1,7,1.1
C=CCn1c(-c2ccc(C(C)(C)C)cc2)n[nH]c1=S,12,1
CC(NC(=O)NC(=O)c1cccc([N+](=O)[O-])c1)C1CC1 (stereo unspecified),10,0.64*
